Data reported in PubChem BioAssay (NCATS).
Results filed as inconclusive are left out. Activity calls are given as the source filed them. The call rests on the fitted dose curve.

assay: S16 Schwann cell PMP22 intronic element beta-lactamase assay (AID 624044); settings: S16 rat Schwann cells, PMP22 element beta-lactamase FRET, 24 h; ratio activity, negative = inhibition: at 38.3 µM (top of the series) unless noted;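 further: 0% = DMSO and -100% = potassium clavulanate positive control; nearly all actives have a fitted effect of over 15% in size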
Summary of the method: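 Rat S16 Schwann cells with beta-Lac driven by a PMP22 intronic element, compound-treated 24 h at 37 °C. LiveBLAzer FRET B/G read: 460 nm normalized to potassium clavulanate vs DMSO; 535 nm FRET as viability; concentration-effect curves classified.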

| SMILES | ratio activity, negative = inhibition |
| --- | --- |
| CCOc1ccc(NC(=S)Nc2ccc(OCC)cc2)cc1 | -1.68% (inactive) |
| CCN(CC)CCCC(C)Nc1cc(/C=C/c2ccccc2Cl)nc2cc(Cl)ccc12 (configuration not stated) | -1.08% (inactive) |
| CC(C)NCC(O)COc1ccccc1-n1cccc1 (configuration not stated) | -5.07% (inactive) |
| CCCCC/C=C\C/C=C\C/C=C\CCCCC(=O)O | -14.4% (inactive) |
| COc1cc2c(cc1OC)[C@@H](Cc1cc(OC)c(OC)c(OC)c1)[N+](C)(CCCOC(=O)CC/C=C/CCC(=O)OCCC[N+]1(C)CCc3cc(OC)c(OC)cc3[C@H]1Cc1cc(OC)c(OC)c(OC)c1)CC2 (some centres not stated) | -5.32% (inactive) |
| CCOC(=O)Cc1ccc(-c2ccccc2)cc1 | 4.96% (inactive) |
| CN(C)c1ccc(C(=C2C=CC(=[N+](C)C)C=C2)c2c(O)c(S(=O)(=O)[O-])cc3cc(S(=O)(=O)O)ccc23)cc1 | 1.14% (inactive) |
| Cn1cc(NC(=O)c2cc(NC(=O)c3cc(NC=O)cn3C)cn2C)cc1C(=O)NCCC(=N)N | 5.48% (inactive) |
| CC(C)(Oc1ccc(C2CCCc3ccccc32)cc1)C(=O)O (configuration not stated) | -0.979% (inactive) |
| CS(=O)(=O)c1ccc([C@@H](O)[C@@H](COC(=O)CN)NC(=O)C(Cl)Cl)cc1 | 3.99% (inactive) |
| O=C(O)/C=C/C(=O)Nc1ccc(S(=O)(=O)Nc2nccs2)cc1 | 1.33% (inactive) |
| CCCCCc1ccc(C)cc1O | 4.39% (inactive) |
| CCCCCCCCCCCC(=O)N(CCO)CCO | 0% (inactive) |
| O=C(/C=C/c1cccc(F)c1)NC1CC1 | 2.97% (inactive) |
| COc1ccc(C(=O)CCC(=O)O)c2ccccc12 | -1.03% (inactive) |
| N#Cc1ccc2c(c1)N(CCCN1CCC(O)CC1)c1ccccc1S2 | -13.2% (inactive) |

| SMILES | ratio activity, negative = inhibition |
| --- | --- |
| O=C(O)CCC/C=C\C[C@@H]1[C@@H](/C=C/[C@@H](O)COc2cccc(C(F)(F)F)c2)[C@H](O)C[C@@H]1O | 4.13% (inactive) |
| c1ccc2c(c1)OCC(CN1CCCCC1)O2 (configuration not stated) | 1.83% (inactive) |
| c1ccc2c(c1)Sc1ccccc1N2CCN1CCCC1 | -1.68% (inactive) |
| [O]=[Bi][O][Bi]=[O] | 3.6% (inactive) |
| CC/C=C\C/C=C\C/C=C\C/C=C\C/C=C\C/C=C\CCC(=O)O | 0.57% (inactive) |
| C=Cc1ccc(S(=O)(=O)O)cc1 | -7.16% (inactive) |
| FC(F)(F)C(F)(F)C(F)(F)C(F)(F)C(F)(F)F | 0% (inactive) |
| NC(=O)Oc1ccc(Cc2ccccc2)cc1 | -0.76% (inactive) |
| O=C(O)c1cc(N=Nc2ccc(O)c(C(=O)O)c2)ccc1O | -0.669% (inactive) |
| CC(=O)Oc1cccc(C(=O)O)c1OC(C)=O | 10.8% (inactive) |
| COC1=C(OC)C(=O)C(C/C=C(\C)CC/C=C(\C)CC/C=C(\C)CC/C=C(\C)CC/C=C(\C)CC/C=C(\C)CC/C=C(\C)CC/C=C(\C)CC/C=C(\C)CCC=C(C)C)=C(C)C1=O | 0.236% (inactive) |
| CC(CCc1ccc(O)cc1)NCC(O)c1ccc(O)cc1 (configuration not stated) | -5.84% (inactive) |
| CN(C)C=Nc1c(I)cc(I)c(CCC(=O)O)c1I | 2.26% (inactive) |
| O=P(O)(O)OC[C@H]1O[C@](O)(COP(=O)(O)O)[C@@H](O)[C@@H]1O | 3.08% (inactive) |
| CC(CN(C)C)CN1c2ccccc2Sc2ccc(C(F)(F)F)cc21 (configuration not stated) | -9.58% (inactive) |
| CNC(=O)C[C@@H](N)C(=O)N[C@@H](C(=O)N[C@@H]1C(=O)N2[C@@H]1SC(C)(C)[C@@H]2C(=O)O)c1ccc(O)cc1 | -2.79% (inactive) |
